About 14,000 (4.5%) of roughly 310,000 compounds showed an effect of 50% or more. The effect is printed as a negative number. Shown is part of a subset that was picked to be rich in strong results.
biological target: human ether-à-go-go-related gene (hERG) potassium channel (human, UniProt Q12809); test: primary screen, population patch clamp on CHO cells stably expressing hERG; higher = less effect of the substance
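Further: peak tail current of the secondary pulse compared with the same well before compound.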

Chain of human ether-à-go-go-related gene (hERG) potassium channel (Q12809 whole entry, looked up): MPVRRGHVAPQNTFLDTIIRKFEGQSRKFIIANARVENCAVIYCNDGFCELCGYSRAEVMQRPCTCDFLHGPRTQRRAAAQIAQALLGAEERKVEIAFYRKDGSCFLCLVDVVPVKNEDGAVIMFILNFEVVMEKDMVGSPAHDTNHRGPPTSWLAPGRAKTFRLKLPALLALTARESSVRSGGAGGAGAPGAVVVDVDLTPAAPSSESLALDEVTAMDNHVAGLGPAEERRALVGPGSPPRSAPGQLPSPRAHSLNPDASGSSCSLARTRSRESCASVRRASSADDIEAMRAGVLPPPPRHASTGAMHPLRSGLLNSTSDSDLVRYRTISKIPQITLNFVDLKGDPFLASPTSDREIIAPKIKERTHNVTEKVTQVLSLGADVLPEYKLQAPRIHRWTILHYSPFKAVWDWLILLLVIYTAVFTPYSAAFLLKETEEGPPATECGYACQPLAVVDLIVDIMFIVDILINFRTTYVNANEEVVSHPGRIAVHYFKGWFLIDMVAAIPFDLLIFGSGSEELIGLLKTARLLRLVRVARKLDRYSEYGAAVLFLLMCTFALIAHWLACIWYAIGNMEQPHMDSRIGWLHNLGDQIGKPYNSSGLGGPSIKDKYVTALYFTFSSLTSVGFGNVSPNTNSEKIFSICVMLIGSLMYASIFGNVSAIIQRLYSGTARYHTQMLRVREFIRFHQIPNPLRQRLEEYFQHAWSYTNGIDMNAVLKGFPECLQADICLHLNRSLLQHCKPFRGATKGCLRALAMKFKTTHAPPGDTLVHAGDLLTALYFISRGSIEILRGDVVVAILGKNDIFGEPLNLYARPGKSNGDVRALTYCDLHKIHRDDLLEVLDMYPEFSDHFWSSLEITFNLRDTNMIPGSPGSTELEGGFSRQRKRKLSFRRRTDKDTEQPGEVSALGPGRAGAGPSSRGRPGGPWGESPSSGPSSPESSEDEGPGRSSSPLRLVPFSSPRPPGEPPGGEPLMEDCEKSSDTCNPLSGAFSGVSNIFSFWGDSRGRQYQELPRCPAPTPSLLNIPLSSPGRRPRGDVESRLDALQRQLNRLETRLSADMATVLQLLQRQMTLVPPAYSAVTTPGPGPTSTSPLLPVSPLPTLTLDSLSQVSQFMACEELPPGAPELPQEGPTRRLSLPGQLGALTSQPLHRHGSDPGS

Row | Structure (SMILES) | hERG current change (%, negative = inhibition) at 10uM
1 | CCc1cccc(NC(=O)CN(c2ccc(C)cc2)S(=O)(=O)c2c(C)noc2C)c1 | 8.14%
2 | Cc1ccc(SCCN2CCC(NC(=O)OCc3ccccc3)CCC2=O)cc1 (stereo not drawn) | -50.1%
3 | COc1cccc(C(=O)N/N=C(/c2ccccc2)c2ccccn2)c1 | 6.88%
4 | COc1ccc(OCC(=O)NCCCCCCNC(=O)COc2ccc(OC)cc2)cc1 | 10.6%
5 | CC1Nc2ncnc(N3CCN(c4ccccn4)CC3)c2N(Cc2ccccc2)C1=O.O=C(O)C(F)(F)F (stereo not drawn) | -19.8%
6 | Cc1nc2ccccn2c1CN(C)C(=O)C1CCC(=O)N(CCc2cccc(F)c2)C1 (stereo not drawn) | -75.6%
7 | O=C(CSc1nc2ccccc2c(=O)n1Cc1ccc(Cl)cc1)NCc1cccs1 | -52.5%
8 | O=C(CSc1nnc(-c2ccco2)n1Cc1ccccc1)OC1CCCCC1 | -92.1%
9 | NC(N)=NS(=O)(=O)c1ccc(NC(=S)NC(=O)c2ccncc2)cc1 | 2.9%
10 | O=C1C2C3C=CC(C4CC34)C2C(=O)N1/N=C/c1ccc(-c2cccc([N+](=O)[O-])c2)o1 (stereo not drawn) | -14.1%
11 | Cc1ccc(CNC(=O)CSc2nc(C)cs2)cc1 | 15.4%
12 | CCc1cccc(C)c1NC(=O)CN(C)Cc1ccccc1F.O=C(O)C(=O)O | -23.8%
13 | COC(=O)C1=C(N)Oc2cc(N(C)C)ccc2C1c1ccccc1OC (stereo not drawn) | -84.3%
14 | O=C(NCc1ccco1)C1CCC(N2C(=O)c3ccccc3C2=O)CC1 (stereo not drawn) | 1.59%
15 | CCS(=O)(=O)N1CCN(S(=O)(=O)c2ccc3c(c2)OCCO3)CC1 | 17.5%
16 | CCCCOc1ccc(-c2c(C(=O)Nc3ccccc3)c(C)[nH]c(=S)c2C#N)cc1 | 12.1%
17 | COc1ccccc1NC(=O)COc1ccc(/C=N/NS(=O)(=O)c2ccc(C)cc2)cc1 | 20.1%
18 | Cc1ccc(C(=O)NC(=S)Nc2ccccc2C)cc1 | -0.104%
19 | CC(=O)N1CCc2c(sc3c2c(=O)n(Cc2ccccc2)c(=O)n3CC(=O)NCC2CCCO2)C1 (stereo not drawn) | -21.6%
20 | CCOC(=O)c1cnc(SCCN2CCOCC2)nc1N | 9.59%
21 | Cc1[nH]nc(Nc2ccc(O)cc2)c1[N+](=O)[O-] | 23.6%
22 | OC(COc1cccc2ccccc12)CN1CCCC1 (stereo not drawn) | -29.4%
23 | COc1ccc(CN(C)CC(=O)Nc2ccccc2C(=O)NC2CC2)cc1OC | -21.7%
24 | O=C(Nc1ccc2c(c1)OCO2)c1ccc(Cl)s1 | -2.22%
25 | CCOC(=O)C1CCN(C(=O)COC(=O)COc2ccc(Cl)cc2)CC1 | 13.3%
26 | O=C(c1ccccc1)N1CCN(CCc2ccccn2)CC1 | 8.41%
27 | CC(C)c1ccc(OCC(=O)NC2=NCCS2)cc1 | 1.4%

Row | Structure (SMILES) | hERG current change (%, negative = inhibition) at 10uM
28 | CCOC(=O)c1cn2nc(Oc3ccc(C)cc3)ccc2n1 | 1.97%
29 | CSC[C@H](NC(=O)Cc1c(C)c2cc3c(C)c(C)oc3cc2oc1=O)C(=O)N[C@@H](Cc1ccccc1)C(=O)O | 1.76%
30 | O=C(Cn1nc(-c2ccccc2)ccc1=O)NCCN1CCN(Cc2ccccc2)CC1 | -19.1%
31 | Cc1cccc2nc(Cn3c(=O)n(CCCC(=O)NCc4ccco4)c(=O)c4ccccc43)cc(=O)n12 | -23%
32 | c1ccc(OCCCc2nc(-c3ccccn3)no2)cc1 | -0.0161%
33 | CS(=O)(=O)Nc1ccc(C2=NN(C(=O)c3ccco3)C(c3ccccc3)C2)cc1 (stereo not drawn) | -77.6%
34 | C=C1c2cc(CC)ccc2NC(=O)N1c1ccc(C)cc1 | 8.71%
35 | O=C(NC1CCCCC1)C12CC3CC(C1)CC(n1cncn1)(C3)C2 | 0.934%
36 | Cc1ccc2nc(SC(C(=O)Nc3ccc(F)cc3)c3ccccc3)[nH]c2c1 (stereo not drawn) | -1.38%
37 | COCC(=O)N1CCc2ccc(NC(=O)c3ccc(C(F)(F)F)cc3)cc2C1 | -38.3%
38 | O=C(CN1CCN(c2ccc(C(F)(F)F)cn2)CC1)Nc1ccc2c(c1)OCO2 | -14%
39 | COc1ccc(C(=O)C2CCCN(Cc3ccc(C#CCCO)cc3)C2)c(OC)c1 (stereo not drawn) | -51.2%
40 | CCOC(=O)c1cc(-c2cccnc2)nn1-c1ccccc1 | 9.52%
41 | CCN(CC)C(=O)CSc1nnc(SCc2ccc(Cl)cc2)s1 | -3.44%
42 | O=[N+]([O-])c1ccc(N2CCOCC2)cc1N1CCCCC1 | -5.12%
43 | O=C(Nc1cccc(-c2nnc(-c3ccccc3)o2)c1)C1CCCO1 (stereo not drawn) | -66.5%
44 | CCOc1cc(/C=N/NC(=O)NN(C)c2ncc(C(F)(F)F)cc2Cl)ccc1O | -54.3%
45 | Cl.N=c1c2c(n(Cc3ccc(Cl)c(Cl)c3)c3c1CCC3)CCCC2 | -15.8%
46 | COc1cc(/C=N/NC(=O)c2nnn(-c3nonc3N)c2C(C)C)ccc1O | -2.72%
47 | CN1CCN(S(=O)(=O)c2ccc(NC(=O)COc3ccccc3Cl)cc2)CC1 | 20.1%
48 | Cc1cc(NC(=O)CN2CCN(C/C=C/c3ccccc3)CC2)c([N+](=O)[O-])cc1C | -12%
49 | Cc1nc2oc3c(NCC4CCCO4)ncnc3c2c2c1COC(C)(C)C2 (stereo not drawn) | -16.6%
50 | Cc1ccc(C(=O)Nc2ccc(NC(=O)c3ccc(C)o3)cc2)o1 | -1.94%
51 | C/C(=N\NC(=O)c1cc(-c2cccc([N+](=O)[O-])c2)n[nH]1)c1ccc(F)cc1 | 8.28%
52 | CC(C)CCN1C(Nc2ccccc2)=NC[C@@H]1C | -9.63%
53 | Cc1ccc(NC(=O)c2ccc(NCCCN3CCC(C)CC3)c([N+](=O)[O-])c2)c(C)c1 | -19.4%
54 | COc1ccc2cc(Br)ccc2c1CC(=O)N(C)C | 10.7%
